Measurements from PubChem BioAssay (NCATS).
Results filed as inconclusive are left out. Unmarked numbers belong to inactive results. The call rests on the fitted dose curve; in most records, active means well fitted inhibition curve with a large enough effect; inconclusive means small, poorly fitted or top-dose-only effect; inactive means flat fitted curve, though single readings scatter.

What follows are molecules tested against Calcium and integrin-binding protein 1 (Homo sapiens) (UniProt Q99828) (assay: Primary qHTS for Identification of Calcium Integrin Binding Protein 1 (CIB1) Competitor (AID 1508620; further: top concentration of the series differs between compounds)). Conditions: CIB1-GST / FITC-alphaIIb peptide fluorescence polarization; series mostly up to 57.7 µM; activity change, negative = inhibition: at the top concentration.
Sequence of Calcium and integrin-binding protein 1 (Homo sapiens) (Q99828 whole entry, looked up): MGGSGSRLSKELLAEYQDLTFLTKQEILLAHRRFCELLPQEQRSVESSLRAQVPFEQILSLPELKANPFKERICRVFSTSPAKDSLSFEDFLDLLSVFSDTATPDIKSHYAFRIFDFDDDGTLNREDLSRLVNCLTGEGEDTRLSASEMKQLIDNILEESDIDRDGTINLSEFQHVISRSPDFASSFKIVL
How it was run: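 Fluorescence polarization competition: GST-tagged CIB1 (1 uM final) preincubated with compound 15 min at room temperature, then FITC-labelled alphaIIb peptide (100 nM final) added. After 15 min at room temperature, polarization read at Ex 480/Em 540.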
On the % scale 0 is the no-effect control and ±100 the full control effect.

Row | SMILES | activity change, negative = inhibition
1 | CCC1CC2C(C)=CC3CCCCC3C2(C)C2(OC(=O)C(C)(O)OC2=O)O1 (stereo not drawn) | -1.08%
2 | CC1(CCC(=O)O)C(=O)C=CC23CC4CC(OC4(C)C2O)C13 (stereo not drawn) | -0.22%
3 | CC(/C=C/[C@]1(O)[C@@]2(C)CO[C@@]1(C)C[C@@H](O)C2)=C\C(=O)O[C@@H]1O[C@H](CO)[C@@H](O)[C@H](O)[C@H]1O | 3.13%
4 | CC(CCC1(O)OC2CC3C4CCC5CC(O[C@@H]6O[C@H](CO)[C@@H](O)[C@H](O)[C@H]6O[C@@H]6OC[C@@H](O)[C@H](O)[C@H]6O)C(O)CC5(C)C4CCC3(C)C2C1C)CO[C@@H]1O[C@H](CO)[C@@H](O)[C@H](O)[C@H]1O (stereo partly drawn) | -0.357% [at 30.2 µM]
5 | O=C(CCCCc1ccc2ccccc2c1)C(F)(F)F | -2.3% [at 228 µM]
6 | CC[C@H]1OC(=O)[C@H](C)[C@@H](O[C@H]2C[C@@](C)(OC)[C@@H](O)[C@H](C)O2)[C@H](C)[C@@H](O[C@@H]2O[C@H](C)C[C@H](N(C)C)[C@H]2O)[C@@](C)(O)C[C@@H](C)[C@@H]2N[C@@H](COCCOC)OC([C@H]2C)[C@]1(C)O | 3.86% [at 114 µM]
7 | CC(C)C1=CC2=CCC3[C@](C)(CCC[C@@]3(C)C(=O)O)C2CC1=O (stereo partly drawn) | 0.262%
8 | CC(C)(O)C1CCC2(C)C3C(O)C4C(C13)C42CO (stereo not drawn) | -0.326% [at 114 µM]
9 | Cc1c(CN(C)C(=O)/C=C/c2cnc3c(c2)CCC(=O)N3)oc2ccccc12 | 2.58% [at 114 µM]
10 | COc1cc(/C=C/C(=O)OC2CC(C)=C(C(=O)O)/C2=C/CO[C@@H]2O[C@H](CO)[C@@H](O)[C@H](O)[C@H]2O)ccc1O (stereo partly drawn) | -9.53%
11 | COC12CC3C(C(C)C1=CC(=O)O2)C(O)C(OC(C)=O)C1C(C)(C)C(OC(C)=O)CCC31C (stereo not drawn) | 2.07%
12 | COc1cc(C)c(C(=O)O[C@H]2[C@@H](O)[C@H](n3ccc(=O)[nH]c3=O)O[C@@H]2CO)c(OC)c1 | -5.75%
13 | C/C=C(\C)C(=O)OC[C@H]1O[C@H](O[C@H]2O[C@H](CO)[C@@H](OC(=O)/C(C)=C/C)[C@H](O)[C@H]2O[C@@H]2O[C@H](CO)[C@@H](O)[C@H](O)[C@H]2O)[C@H](O[C@@H]2O[C@H](CO)[C@@H](O)[C@H](O)[C@H]2O)[C@@H](O)[C@@H]1O | 1.32% [at 30.2 µM]
14 | C=CC1(C)C=C2C(O)CC3C(C)(C(=O)O)CCCC3(C)C2CC1 (stereo not drawn) | 2.94%
15 | C=CC1C(O[C@@H]2O[C@H](CO)[C@@H](O)[C@H](O)[C@H]2O)OC=C(C(=O)OC)C1CC(=O)O (stereo partly drawn) | -2.29%
16 | CC(C)[C@@H](C)/C=C/[C@@H](C)[C@H]1CC[C@H]2C3=CC=C4C[C@@H](O)CC[C@]4(C)[C@H]3CC[C@]12C | 4.59%
17 | COc1ccc(C(=O)O[C@H]2CC(C)=CC[C@@]3(C)[C@@H](OC(C)=O)C[C@@](O)(C(C)C)[C@H]23)cc1 | -4.92%
18 | COc1cc(/C=C/c2cc(O)cc(O[C@@H]3O[C@H](CO)[C@@H](O)[C@H](O)[C@H]3O)c2)ccc1O | 1.66%
19 | C=C1C2=CC(O)C(C)C1(C)CC/C(C)=C/CCC1(C)OC1C2=O (stereo not drawn) | 3.11%

Row | SMILES | activity change, negative = inhibition
20 | C[C@@H]1O[C@@H](O[C@H]2[C@H](O[C@H]3CC[C@@]4(C)C(CC[C@]5(C)C4CC=C4C6CC(C)(C)CC[C@]6(C(=O)O[C@@H]6O[C@H](CO[C@@H]7O[C@H](CO)[C@@H](O[C@@H]8O[C@@H](C)[C@H](O)[C@@H](O)[C@H]8O)[C@H](O)[C@H]7O)[C@@H](O)[C@H](O)[C@H]6O)CC[C@]45C)[C@]3(C)CO)OC[C@H](O)[C@@H]2O)[C@H](O)[C@H](O)[C@H]1O (stereo partly drawn) | 2.74% [at 12.4 µM]
21 | COc1cc(O[C@@H]2O[C@H](CO)[C@@H](O)[C@H](O)[C@H]2O)c(CCC(=O)OC[C@H]2O[C@@H](Oc3cc(OC)c(C4OC(=O)C(C)(O)C4O)cc3CCC(=O)O)[C@H](O)[C@@H](O)[C@@H]2O)cc1C1OC(=O)C(C)(O)C1O (stereo partly drawn) | 0.801% [at 30.2 µM]
22 | C/C=C1/[C@H](O[C@@H]2O[C@H](CO)[C@@H](O)[C@H](O)[C@H]2O)OC=C(C(=O)OC)[C@H]1CC(=O)O[C@@H]1O[C@H](CO)[C@@H](O)[C@H](O)[C@H]1O | 4.09% [at 30.2 µM]
23 | CC(=O)OCC1=C[C@H](O)[C@@H]2C(C(=O)O)=CO[C@@H](O[C@@H]3O[C@H](CO)[C@@H](O)[C@H](O)[C@H]3O)[C@H]12 | -3.03%
24 | CC1CCC2(O1)C(C)(C)CC(O[C@@H]1O[C@H](CO[C@@H]3OC[C@](O)(CO)[C@H]3O)[C@@H](O)[C@H](O)[C@H]1O)CC2(C)O (stereo partly drawn) | -1.07%
25 | CC1CCC2(NC1)OC1C(=O)C3C4CCC5CC(O[C@@H]6O[C@H](CO)[C@@H](O)[C@H](O)[C@H]6O[C@@H]6O[C@@H](C)[C@H](O)[C@@H](O)[C@H]6O)CCC5(C)C4CCC3(C)C1C2C (stereo partly drawn) | 0.761% [at 30.2 µM]
26 | C=C1CCC(OC(C)=O)C2(C)CC3(O)OC(=O)C(C)=C3CC12 (stereo not drawn) | -0.857% [at 114 µM]
27 | N#CCc1ccc(O)cc1O[C@@H]1O[C@H](CO)[C@@H](O)[C@H](O)[C@H]1O | -1.69%
28 | COc1cc(C(O)C(CO)Oc2ccc(CCCO[C@@H]3O[C@@H](C)[C@H](O)[C@@H](O)[C@H]3O)cc2OC)ccc1O (stereo partly drawn) | -3.14%
29 | COc1cc(C2Oc3c(O)cc(CCCO)cc3C2CO)ccc1O[C@H]1O[C@H](C)[C@@H](O)[C@H](O)[C@@H]1O (stereo partly drawn) | 3.12%
30 | C=C(C)C1CC2(CO)C(=CC1=O)CCC(O)C2C (stereo not drawn) | -3.41% [at 114 µM]
31 | CN1C(=O)c2ccccc2-n2c(nc3ccccc3c2=O)/C1=C/c1ccccc1 | -0.856%
32 | CC(C)C(=O)O[C@@H]1[C@@H](O)[C@@H](O[C@H]2O[C@H](CO)[C@@H](O)[C@H](O)[C@H]2O)O[C@H](CO)[C@H]1O | 0.154%
33 | COc1cc([C@@H]2Oc3c(OC)cc(CCCO)cc3[C@@H]2CO[C@@H]2O[C@H](CO)[C@@H](O)[C@H](O)[C@H]2O)ccc1O | -1.63%
34 | Clc1ccc2c(c1)C1=NCCN1c1c(-c3noc(C4CC4)n3)ncn1-2 | -7.06% [at 114 µM]
35 | CC1=C2[C@@H]([C@H](C)CC[C@H]2/C=C(\C)C(=O)O)[C@H](O)C1 | -3.68% [at 114 µM]
36 | CC1OC(O[C@H]2[C@@H](O)C[C@@]3(C)C([C@H](O)C[C@]4(C)C3CC=C3C5CC(C)(C)CC[C@]5(C(=O)OC5OC(CO)C(O)C(O)C5OC5OCC(OC6OCC(OC7OCC(O)C(O)C7O)C(O)C6O)C(OC6OCC(O)(CO)C6O)C5O)CC[C@]34C)[C@]2(C)CO)C(O)C(O)C1O (stereo partly drawn) | -4.55% [at 12.4 µM]
37 | C=C1CC[C@H]2[C@@](C)(CCC[C@@]2(C)C(=O)O)[C@@H]1CCC(C)CCO (stereo partly drawn) | -0.143%
38 | CC(C)CC1(C(=O)OCc2ccc(O[C@@H]3O[C@H](CO)[C@@H](O)[C@H](O)[C@H]3O)cc2)CC(=O)OC(C(=O)O)CC(=O)OCC2OC(O1)C(OC(=O)/C=C/c1ccc(O)cc1)C(O)C2O (stereo partly drawn) | 2.29% [at 30.2 µM]
